Test results from PubChem BioAssay (Tox21).
Unmarked numbers belong to inactive results. Inconclusive results are not listed. Entries that show only a call come without a potency. Active and inactive are the calls of the source. Unless noted, the call rests on the fitted dose curve; in most records, active means well fitted curve in the direction sought with a large enough effect in the repeat runs; inconclusive means weak or mixed curves; inactive means no such curve, though single readings can be large; an effect the other way counts as inactive or inconclusive.

Tests used:
[1] = molecular target: Thyrotropin receptor (Homo sapiens) (UniProt P16473); test: qHTS assay to identify small molecule agonists of the thyroid stimulating hormone receptor (TSHR) signaling pathway (AID 1224843; calls by dose curve; further: nearly all actives have a fitted effect of over 45% in size); conditions: TSHR-HEK293 cells, cAMP HTRF, agonist mode, 30 min; series mostly up to 92.4 µM
How it was run: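 Cell line HEK293 with TSHR; density 800/well. Exposure 30 min RT. Readout HTRF cAMP (cAMP-d2/anti-cAMP-cryptate), 1 h RT before reading.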

[2] = qHTS assay to identify small molecule agonists of the hypoxia (HIF-1) signaling pathway - cell viability counter screen (AID 1224844; calls by dose curve; further: nearly all actives have a fitted effect of over 50% in size); conditions: HRE-bla ME-180 viability, CellTiter-Glo luminescence, 17 h; series mostly up to 76.8 µM
How it was run: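 HRE-bla ME-180 cells in medium with 0.5% dialyzed FBS were preincubated 5 hrs at 37C, exposed to compounds for 17 hrs, then viability was read as CellTiter-Glo luminescence after 30 min at room temperature, in the reporter wells.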

[3] = qHTS assay to identify small molecule agonists of H2AX (AID 1224845; active means well fitted activation curve with a large enough effect in the signal ratio in the repeat runs, not every such curve was filed as active; the % refers to the signal ratio); conditions: CHO-K1 phospho-H2AX Ser139 HTRF, 3 h; series mostly up to 154 µM
How it was run: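 Wild-type CHO-K1 cells plated overnight, then exposed 3 hr at 37C to compounds at 15 concentrations (0.76% DMSO). Lysed, then HTRF anti-pH2AX(S139)-cryptate/anti-H2AX-d2 detection after 24 hr at room temperature; emissions 665 and 620 nm.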

[4] = qHTS assay to identify small molecule agonists of the hypoxia (HIF-1) signaling pathway (AID 1224846; active means well fitted activation curve with a large enough effect in the signal ratio in the repeat runs, not every such curve was filed as active; the % refers to the signal ratio); conditions: HRE-bla ME-180 cells, beta-lactamase ratio, 17 h; series mostly up to 76.8 µM
How it was run: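 HRE-bla ME-180 cells (beta-lactamase reporter under hypoxia response element) were plated at 2,000 cells/well in medium with 0.5% dialyzed FBS, rested 5 hrs, then given compounds in DMSO for 17 hrs at 37C, 5% CO2. Reporter induction was read with CCF4-AM FRET substrate.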

[5] = qHTS assay to identify small molecule agonists of H2AX - cell viability counter screen (AID 1224847; calls by dose curve; further: top concentration of the series differs between compounds; nearly all actives have a fitted effect of over 30% in size); conditions: CHO-K1 viability, CellTiter-Glo luminescence, 3 h; series mostly up to 154 µM
How it was run: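 CHO-K1 wt, 1000 cells/well, o/n 37C; cpds 15 conc, 3 h 37C, 0.76% DMSO; CellTiter-Glo, 30 min RT, luminescence.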

[6] = qHTS assay to identify small molecule antagonists of the estrogen related receptor (ERR) signaling pathway from Tox21 library (AID 1224848); conditions: ERR reporter cell line, luciferase antagonist mode, 18 h; series mostly up to 92.4 µM; further: nearly all actives have a fitted effect of over 50% in size; further: potency means the concentration at half of the fitted maximal effect
How it was run: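 Screening used an ERR reporter line supplied by NTP, exposed for 18 h at 37 C to library compounds delivered in DMSO. Signal was luciferase luminescence developed with ONE-Glo at room temperature for 30 min.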

[7] = qHTS assay to identify small molecule agonists of the estrogen related receptor (ERR) signaling pathway from Tox21 library (AID 1224849; calls by dose curve; further: nearly all actives have a fitted effect of over 15% in size); conditions: ERR reporter cell line, ONE-Glo luciferase, 18 h; at 92.4 µM (top of the series) unless noted
How it was run: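 ERR reporter cell line (NTP) seeded, rested 6 h at 37 C/5% CO2, then pinned with Tox21 compounds in DMSO. After 18 h at 37 C, ONE-Glo luciferase luminescence was read following 30 min at room temperature.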

[8] = qHTS RealTime-Glo MT Cell Viability Assay in HepG2 cells - 24 hour (AID 1224867); conditions: RealTime-Glo luminescence; series mostly up to 76.8 µM; further: nearly all actives have a fitted effect of over 50% in size
How it was run: (§1)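 Cells + NanoLuc/prosubstrate dispensed (600 cells/well) → 5 h at 37 C/5% CO2 → compounds in DMSO transferred → 40 h incubation at 37 C, luminescence read at 0, 8, 16, 24, 32, 40 h.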

[9] = qHTS RealTime-Glo MT Cell Viability Assay in HEK293 cells - 32 hour (AID 1224868); conditions: RealTime-Glo luminescence; series mostly up to 76.8 µM; further: nearly all actives have a fitted effect of over 50% in size; further: potency means the concentration at half of the fitted maximal effect
How it was run: (§2)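 Tox21 10K qHTS, HEK293, 600 cells/well, RealTime-Glo reagent co-dispensed with cells; 5 h preincubation, compound by pintool, 37 C, luminescence at 0–40 h.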

[10] = A CellTox Green Cytotoxicity Assay to monitor cytotoxicity in HEK293 cells - 0 hour (AID 1224869); conditions: CellTox Green fluorescence; series mostly up to 76.8 µM; further: nearly all actives have a fitted effect of over 50% in size; further: potency means the concentration at half of the fitted maximal effect
How it was run: (§3)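 HEK293 cells premixed with CellTox Green dye were seeded at 600 cells/well and left 5 h at 37 C/5% CO2 before pin transfer of 23 nL compound in DMSO. Fluorescence from dye bound to dead-cell DNA was read during 40 h treatment.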

[11] = qHTS RealTime-Glo MT Cell Viability Assay in HepG2 cells - 40 hour (AID 1224870); conditions: RealTime-Glo luminescence; series mostly up to 76.8 µM; further: nearly all actives have a fitted effect of over 50% in size
How it was run: (§4)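 HepG2 cells mixed with RealTime-Glo MT reagents (NanoLuc plus cell-permeant prosubstrate) were seeded at 600 cells/well, incubated 5 h at 37 C/5% CO2, then pinned with compounds in DMSO; nonlytic luminescence tracked viability during 40 h treatment.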

[12] = A CellTox Green Cytotoxicity Assay to monitor cytotoxicity in HEK293 cells - 40 hour (AID 1224871); conditions: CellTox Green fluorescence; series mostly up to 76.8 µM; further: nearly all actives have a fitted effect of over 45% in size; further: potency means the concentration at half of the fitted maximal effect
How it was run: as §3

[13] = qHTS RealTime-Glo MT Cell Viability Assay in HEK293 cells - 16 hour (AID 1224872); conditions: RealTime-Glo luminescence; series mostly up to 76.8 µM; further: nearly all actives have a fitted effect of over 50% in size; further: potency means the concentration at half of the fitted maximal effect
How it was run: as §2

[14] = qHTS RealTime-Glo MT Cell Viability Assay in HepG2 cells - 8 hour (AID 1224873); conditions: RealTime-Glo luminescence; series mostly up to 76.8 µM; further: nearly all actives have a fitted effect of over 55% in size
How it was run: as §4

[15] = qHTS RealTime-Glo MT Cell Viability Assay in HEK293 cells - 40 hour (AID 1224874); conditions: RealTime-Glo luminescence; max response: active compounds read low; further: nearly all actives have a fitted effect of over 50% in size
How it was run: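 HEK293 cells mixed with RealTime-Glo reagents (NanoLuc plus cell-permeant prosubstrate) at 600 cells/well, preincubated 5 h at 37 C/5% CO2, then given 23 nL compound in DMSO. Nonlytic luminescence from viable cells was read at 0, 8, 16, 24, 32 and 40 h.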

[16] = A CellTox Green Cytotoxicity Assay to monitor cytotoxicity in HepG2 cells - 16 hour (AID 1224876); conditions: CellTox Green fluorescence; series mostly up to 76.8 µM; further: nearly all actives have a fitted effect of over 45% in size; further: potency means the concentration at half of the fitted maximal effect
How it was run: (§5)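 HepG2 cells were seeded together with the CellTox Green dye at 600 cells/well, left 5 h at 37 C/5% CO2, then given compounds in DMSO. Fluorescence from dye bound to dead-cell DNA was read repeatedly over 40 h of treatment at 37 C.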

[17] = qHTS RealTime-Glo MT Cell Viability Assay in HepG2 cells - 32 hour (AID 1224877); conditions: RealTime-Glo luminescence; series mostly up to 76.8 µM; further: nearly all actives have a fitted effect of over 55% in size
How it was run: as §1

[18] = A CellTox Green Cytotoxicity Assay to monitor cytotoxicity in HepG2 cells - 24 hour (AID 1224878); conditions: CellTox Green fluorescence; series mostly up to 76.8 µM; further: nearly all actives have a fitted effect of over 45% in size; further: potency means the concentration at half of the fitted maximal effect
How it was run: as §5

[19] = A CellTox Green Cytotoxicity Assay to monitor cytotoxicity in HepG2 cells - 40 hour (AID 1224879); conditions: CellTox Green fluorescence; series mostly up to 76.8 µM; further: nearly all actives have a fitted effect of over 40% in size; further: potency means the concentration at half of the fitted maximal effect
How it was run: as §5

[20] = A CellTox Green Cytotoxicity Assay to monitor cytotoxicity in HEK293 cells - 24 hour (AID 1224875); conditions: CellTox Green fluorescence; series mostly up to 76.8 µM; further: nearly all actives have a fitted effect of over 45% in size; further: potency means the concentration at half of the fitted maximal effect
How it was run: as §3

Thyrotropin receptor (Homo sapiens), sequence (P16473 whole entry, looked up): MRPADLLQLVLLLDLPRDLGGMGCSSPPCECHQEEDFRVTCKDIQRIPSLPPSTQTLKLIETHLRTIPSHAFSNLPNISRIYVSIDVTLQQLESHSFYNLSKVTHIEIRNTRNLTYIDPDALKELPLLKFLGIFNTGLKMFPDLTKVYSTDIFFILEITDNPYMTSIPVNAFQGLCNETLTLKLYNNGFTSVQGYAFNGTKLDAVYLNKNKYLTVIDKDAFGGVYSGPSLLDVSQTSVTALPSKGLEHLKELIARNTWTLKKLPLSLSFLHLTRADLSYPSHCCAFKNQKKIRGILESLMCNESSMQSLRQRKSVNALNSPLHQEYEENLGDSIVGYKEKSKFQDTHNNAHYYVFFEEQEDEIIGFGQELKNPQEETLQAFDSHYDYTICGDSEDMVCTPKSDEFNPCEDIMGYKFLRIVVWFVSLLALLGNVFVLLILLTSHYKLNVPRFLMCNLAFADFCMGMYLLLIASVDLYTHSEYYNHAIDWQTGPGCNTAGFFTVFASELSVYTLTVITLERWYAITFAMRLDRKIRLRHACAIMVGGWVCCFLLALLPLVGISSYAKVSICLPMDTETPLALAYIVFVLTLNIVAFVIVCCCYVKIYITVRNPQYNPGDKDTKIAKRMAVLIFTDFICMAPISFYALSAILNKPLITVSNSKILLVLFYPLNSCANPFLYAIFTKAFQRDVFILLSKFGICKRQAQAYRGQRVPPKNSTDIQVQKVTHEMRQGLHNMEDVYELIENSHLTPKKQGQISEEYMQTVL

Row | SMILES | Potency [1] | Potency [2] | Potency [3] | outcome [4] | Potency [5] | Potency [6] | activity change, positive = activation [7] | Potency [8] | Potency [9] | Potency [10] | Potency [11] | Potency [12] | Potency [13] | Potency [14] | max response [15] [%] | Potency [16] | Potency [17] | Potency [18] | Potency [19] | Potency [20]
1 | CC1=CC(=O)CC(C)(C)C1(O)/C=C/C(C)=C\C(=O)O (centres undefined) | inactive | inactive | inactive | inactive | inactive | inactive | 4.36% | inactive | inactive | inactive | inactive | inactive | inactive | inactive | 8.54 | inactive | inactive | inactive | inactive | –
2 | O=C(CCC1CCN(Cc2ccccc2)CC1)c1ccc2c(c1)NCCCC2 | inactive | inactive | inactive | inactive | inactive | 18.8 µM (active) | -36% [at 42.5 µM] | inactive | 8.49 µM (active) | inactive | inactive | – | 9.52 µM (active) | inactive | – | inactive | – | inactive | – | inactive
3 | c1cnc2c(n1)CCCC2 | inactive | inactive | inactive | inactive | inactive | – | 3.42% | inactive | inactive | 43.6 µM (active) | inactive | 43.6 µM (active) | inactive | inactive | – | 38.9 µM (active) | inactive | 38.9 µM (active) | 38.9 µM (active) | 43.6 µM (active)
4 | N#C/C(=C1/SC[C@@H](c2ccc(Cl)cc2Cl)S1)n1ccnc1 | inactive | inactive | inactive | inactive | – | 23.7 µM (active) | -40.9% [at 42.5 µM] | inactive | inactive | inactive | inactive | inactive | inactive | – | -23.1 | inactive | inactive | inactive | inactive | inactive
5 | Cc1cnc(C)c(C)n1 | inactive | inactive | inactive | inactive | inactive | – | – | inactive | inactive | inactive | inactive | inactive | inactive | inactive | -11.2 | inactive | inactive | inactive | inactive | –
6 | COC(OC)(C(=O)c1ccccc1)c1ccccc1 | inactive | inactive | inactive | inactive | – | inactive | -3.37% | inactive | inactive | inactive | inactive | – | inactive | inactive | – | inactive | inactive | inactive | inactive | inactive
7 | O=c1[nH]c2ccc(S(=O)CCN3CCC(Cc4ccc(F)cc4)CC3)cc2o1 (centres undefined) | inactive | inactive | inactive | inactive | – | – | -29.7% | inactive | – | inactive | inactive | – | – | inactive | – | inactive | – | inactive | – | inactive
8 | CCC(C)(C)C1CCC(O)CC1 (centres undefined) | inactive | inactive | inactive | inactive | inactive | – | – | inactive | inactive | inactive | inactive | inactive | inactive | inactive | 3.32 | – | inactive | – | – | inactive
9 | CCCCCCOC(=O)C(C)C | inactive | inactive | inactive | inactive | – | inactive | 7.77% | inactive | inactive | inactive | inactive | inactive | inactive | inactive | 6.06 | inactive | inactive | inactive | inactive | inactive
10 | CCOCCn1c(C2CCN(CCc3ccc(C(C)(C)C(=O)O)cc3)CC2)nc2ccccc21 | inactive | inactive | inactive | inactive | inactive | – | – | – | inactive | inactive | inactive | inactive | inactive | inactive | 0.952 | – | inactive | – | – | inactive
11 | C=CC(=O)NCOCC(C)C | inactive | inactive | inactive | inactive | inactive | – | – | inactive | inactive | inactive | inactive | inactive | inactive | inactive | – | inactive | inactive | inactive | inactive | inactive
12 | Cc1cc(OI)c(C(C)C)cc1-c1cc(C(C)C)c(OI)cc1C | inactive | inactive | inactive | inactive | inactive | – | – | inactive | inactive | inactive | inactive | – | inactive | inactive | -0.141 | inactive | inactive | inactive | inactive | inactive
13 | C=C(C)C(=O)OCCOC(=O)CC(C)=O | inactive | inactive | inactive | inactive | inactive | – | – | inactive | inactive | inactive | inactive | inactive | inactive | inactive | – | inactive | inactive | inactive | inactive | inactive
14 | CC(=O)N(c1onc(C)c1C)S(=O)(=O)c1ccc(N)cc1 | inactive | inactive | inactive | inactive | inactive | – | – | inactive | inactive | inactive | inactive | inactive | inactive | inactive | – | inactive | inactive | inactive | inactive | inactive
15 | C/C(=N/NC(=O)c1ccncc1)C(=O)O | inactive | inactive | inactive | inactive | inactive | – | – | inactive | inactive | inactive | inactive | inactive | inactive | inactive | 0.452 | – | – | inactive | inactive | inactive
